Measured values from PubChem BioAssay (NCI).
Where “and” joins values, the source holds several entries; their conditions need not be identical. Equal values may be shown once. About 79,000 compounds went through this panel and 15% of them were active in at least one assay; those are over-represented in the sample as a whole. No stated cut-off is given here; in the data, active means growth inhibition above about 70%; inactive means the rest.

Assays:
[1] = NCI Yeast Anticancer Drug Screen. Data for the rad50 strain (AID 155);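 further: 0% = growth of vehicle-only cultures of the same strain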; details: S. cerevisiae rad50 strain growth inhibition; at 50.0 µM; hits give high values
Summary of the method: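 Readout: growth inhibition relative to vehicle-treated cultures. Compound exposure was carried out in a genetically defined yeast strain deficient in DNA damage repair.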

[2] = NCI Yeast Anticancer Drug Screen. Data for the mec2-1 strain (AID 157); details: S. cerevisiae mec2-1 strain, at 50.0 µM, hits give high values
Summary of the method: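 Yeast mec2-1 mutant treated with compound. Readout: growth inhibition vs vehicle controls.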

[3] = NCI Yeast Anticancer Drug Screen. Data for the sgs1 mgt1 strain (AID 161);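 further: 0% = growth of cultures given vehicle only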; details: S. cerevisiae sgs1 mgt1 strain, at 50.0 µM, hits give high values
Summary of the method: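 Genetically altered yeast, compound exposure, growth inhibition relative to vehicle.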

[4] = NCI Yeast Anticancer Drug Screen. Data for the cln2 rad14 strain (AID 165);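 further: 0% = growth equal to vehicle treated cultures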; details: S. cerevisiae cln2 rad14 strain, at 50.0 µM, hits give high values
Summary of the method: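 cln2 rad14 yeast strain; compound exposure; growth inhibition read vs vehicle controls.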

[5] = NCI Yeast Anticancer Drug Screen. Data for the bub3 strain (AID 167); details: S. cerevisiae bub3 mutant strain, at 50.0 µM, hits give high values
Summary of the method: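 Readout: yeast growth inhibition, expressed relative to vehicle-only wells. The test organism is a mutant strain from a panel with lesions in DNA repair or checkpoint genes.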

[6] = NCI Yeast Anticancer Drug Screen. Data for the mlh1 rad18 strain (AID 175); details: S. cerevisiae mlh1 rad18 strain growth inhibition; at 50.0 µM; hits give high values
Summary of the method: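 Yeast w/ defined DNA-repair lesions; compound exposure; growth vs vehicle controls → % inhibition.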

Measured: growth inhibition

CC(Br)C(=O)NC(Cc1ccccc1)C(=O)O (stereo unspecified)
inactive: [1] 2.65% and -4.15% and -18.5% | [2] -18.9% and 0.65% and -20.2% | [3] -11.8% and 3% | [4] 16.8% and -25.6% | [5] -17.5% and 8.15% | [6] 25.4% and 5.95% and -9.85%

OCC(O)C1OC(Oc2ccccc2)C(O)C(O)C1O (stereo unspecified)
inactive: [1] 2.5% and 35.6% | [2] 32.9% and -1.85% | [3] -6.75% and 4.1% | [4] -3% and -28.4% | [5] 31.3% and 7.35% | [6] 24% and 17.4%

CC(=O)/C=C/C1=C(C)CCCC1(C)C
inactive: [1] -21.8% and 11.2% | [2] -8.35% and -10.9% | [3] -18.1% and -19.4% | [4] -14.7% and 8.05% | [5] -20.9% and 0.5% | [6] 11.8% and -2.2%

O=C(O)C1CCCCC1
inactive: [1] -5.9% and -10.2% | [2] -22.6% and -8.45% | [3] -13.7% and 22.7% | [4] 5.95% and -13.2% | [5] 2.15% and 2.55% | [6] 8.3% and 17.1%

CC(=O)OCC1OC(Sc2nc(-c3ccc(Cl)cc3)c(C#N)c(=O)n2C2OC(COC(C)=O)C(OC(C)=O)C(OC(C)=O)C2OC(C)=O)C(OC(C)=O)C(OC(C)=O)C1OC(C)=O (stereo unspecified)
inactive: [1] 8.9% and 6.85% | [2] 7.4% and -3.8% | [3] 9.7% and -9.1% | [4] -18.6% and -12.2% | [5] 9.75% and -7.95% | [6] 2.8% and -46.5%

O=C1/C(=C/c2ccc(F)cc2)CCC/C1=C\c1ccc(F)cc1
inactive: [1] 26.6% and -14.2% | [2] -25.7% and -10.3% | [3] 34.2% and 1.45% | [4] 27.7% and -21.4% | [5] 15.4% and -5.45% | [6] 18.9% and -6.1%

CC1CCC2(OC1)OC1CC3C4CCC5CC(O)CCC5(C)C4CCC3(C)C1C2C (stereo unspecified)
inactive: [1] 22.4% and -15.3% | [2] -29.8% and -19.3% | [3] 2.45% and -24.1% | [4] 7.15% and 0.8% | [5] 9.4% and -9.1% | [6] 26.8% and -12.7%

O=C(O)/C=C/c1c2ccc(=O)cc-2oc2cc(O)ccc12
inactive: [1] -9.9% and 0.5% | [2] -21.8% and 29.6% | [3] 15.1% and 17.6% | [4] 21.2% and 7.05% | [5] -8.15% and 17.1% | [6] 4.65% and -5.95%

O=C(NC(=O)c1ccccc1)NC(=O)c1ccccc1
inactive: [1] -2.6% and -1.25% | [2] -10% and -14.1% | [3] -3.35% and 1.1% | [4] 7.8% and -17.6% | [5] 8.35% and -6.25% | [6] -3.65% and -45.1%

Cc1ccc(S(=O)(=O)Nc2cc(=O)[nH]c3c2CCC3)cc1
inactive: [1] -2.05% and 43.4% | [2] -4.75% and 18.3% | [3] 9.25% and -26.8% | [4] -52% and 0.65% | [5] -18% and 24.2% | [6] -6.2% and 2.9%

COc1cc2c(cc1OC)C1Cc3cc(OC)c(OC)cc3C(C2)N1C
inactive: [1] 23.4% and -37.9% | [2] 4.4% and -16.9% | [3] -6.2% and -5% | [4] 6.8% and 2.6% | [5] -5.25% and -3.2% | [6] -45% and -24.2%

CC(=O)O[C@@H]1C[C@H](C)CC[C@H]1C(C)C
inactive: [1] 5.85% and 0.6% | [2] -9.8% and -2.35% | [3] -3.05% and -3.7% | [4] 5.8% and 23% | [5] 4.5% and -1.45% | [6] -3.4% and -0.8%

O=S(=O)(O)CCO
inactive: [1] 13.6% and -1.9% | [2] -8.35% and -8.7% | [3] 20.7% and 9.75% | [4] 19.1% and 16.2% | [5] 0.3% and -3.5% | [6] 2.25% and 28%

Nc1c2c(nc3ccccc13)CCCC2 (tested in a mixture with another compound)
inactive: [1] -7.95% and -12.2% | [2] -20.4% and -22.8% | [3] -14.9% and -14% | [4] 9.6% and 9.4% | [5] -21.2% and -18.6% | [6] -11.7% and -0.1%

CCCCc1c(C)[nH]c(=S)[nH]c1=O
inactive: [1] -6.15% and 5.3% | [2] -14.8% and -14.1% | [3] -4.35% and 0.4% | [4] -6.1% and 13.2% | [5] -0.05% and 15% | [6] -5.45% and 2%

O=C(c1ccco1)C(O)c1ccco1 (stereo unspecified)
inactive: [1] 18.4% and -8.55% | [2] -12.6% and -3.75% | [3] 1.55% and 11.1% | [4] 3.95% and -7.7% | [5] 15.7% and 1.55% | [6] -0.05% and -12.2%

COc1cc2c(c(OC)c1OC)-c1ccc(OC)c(=O)cc1C([N+](C)(C)C)CC2 (stereo unspecified)
inactive: [1] 21.2% and -13.3% | [2] 12.3% and 7.7% | [3] 16.9% and -18.1% | [4] -0.65% and -11.1% | [5] -3% and -0.4% | [6] 25.5% and 7.4%

C[N+](C)(C)CCOP(=O)(O)OP(=O)([O-])OCC1CCC(n2ccc(N)nc2=O)O1 (stereo unspecified)
inactive: [1] 7.7% and 4.45% | [2] -11.1% and 0.25% | [3] -18.8% and 9.2% | [4] 5.8% and -2.15% | [5] -38.6% and 2.55% | [6] -38.8% and -3.45%

CCCN=C(N)C(N)=NCCC (tested in a mixture with another compound)
inactive: [1] 0.4% and 6.5% | [2] -3.95% and 7.35% | [3] 9% and 26.4% | [4] -21.4% and 7.55% | [5] 12.6% and 3.75% | [6] 6.65% and 10%

CN(C)CC1CCCC1=O (stereo unspecified)
inactive: [1] 7.15% and 1.25% | [2] -0.95% and -7.1% | [3] 5.8% and -22.7% | [4] 1.75% and 8.6% | [5] -0.75% and 8.25% | [6] 4.6% and 11.3%

O=C(O)Cc1ccc(C2CCC(O)CC2)cc1 (stereo unspecified)
inactive: [1] 2.75% and 8.45% | [2] -5.35% and -1.85% | [3] 3.05% and 21.2% | [4] -17.8% and -4.3% | [5] -0.15% and 5.4% | [6] 0.9% and 1%
